Among the data in PubChem BioAssay (EPA / NIEHS) are outcome and AC50 values, retold here.

The structures appear in SMILES notation. Where a structure was tested more than once in an assay, its records may differ in their call. Calls of active or inactive are those of the source. The calls were made as follows: active = hit-call score of the fitted dose curve at least 0.9, where 1 is the maximum; inactive = score below 0.9.

Read-out in test [1]: C-C motif chemokine 2 (Homo sapiens) (UniProt P13500)
As to the kind of experiment: BSK_KF3CT_MCP1: BioMAP Diversity Plus: KF3CT Assay for Monocyte Chemoattractant Protein 1 (MCP1/CCL2) Biomarker Activity (AID 2283073). To be noted: primary human keratinocytes with fibroblasts; actives raise or lower the signal. In outline:
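ELISA readout of MCP-1 after 24 h chemical dosing of a human skin primary co-culture of keratinocytes and foreskin fibroblasts. Activity was fitted in both directions against DMSO.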

Read-out in test [2]: Matrix Metallopeptidase 9 (MMP9), MMP9 (gene 4318)
Description: BSK_KF3CT_MMP9: BioMAP Diversity Plus: KF3CT Assay for Matrix Metallopeptidase 9 (MMP9) Biomarker Activity (AID 2283074). The note with it: primary human keratinocytes with fibroblasts; actives raise or lower the signal. In outline: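 Human keratinocyte and foreskin fibroblast co-culture exposed to chemicals for 24 h; MMP9 biomarker measured by ELISA, bidirectional fitting relative to DMSO; cytotoxicity tracked by SRB total protein staining in parallel cultures.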

Read-out in test [3]: urokinase plasminogen activator (uPA), PLAU (gene 5328)
Description: BSK_KF3CT_uPA: BioMAP Diversity Plus: KF3CT Assay for urokinase plasminogen activator (uPA) Biomarker Activity (AID 2283075). The note with it: primary human keratinocytes with fibroblasts; actives raise or lower the signal. In outline:
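Primary human keratinocyte/foreskin fibroblast co-culture exposed to chemical; uPA measured by ELISA at 24 h. Bidirectional fit versus DMSO, with parallel SRB total-protein staining for cytotoxicity.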

Read-out in test [4]: CD40, CD40 (gene 958)
As to the kind of experiment: BSK_LPS_CD40: BioMAP Diversity Plus: LPS Assay for CD40 Biomarker Activity (AID 2283076). To be noted: primary human HUVEC with PBMC; actives raise or lower the signal. In a few lines: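 Cells were dosed, incubated 24 h, then assayed for CD40 by ELISA. Gain or loss of signal was analysed relative to DMSO controls. The culture paired human umbilical vein endothelium with peripheral blood mononuclear cells.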

Read-out in test [5]: E-selectin (Homo sapiens) (UniProt P16581)
As to the kind of experiment: BSK_LPS_Eselectin: BioMAP Diversity Plus: LPS Assay for Eselectin Biomarker Activity (AID 2283077). To be noted: primary human HUVEC with PBMC; actives raise or lower the signal. In outline: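 Primary human vascular co-culture (endothelium plus PBMC) was dosed with chemical, then E-selectin quantified by ELISA at 24 h. Endpoint values derive from bidirectional curve fitting relative to DMSO.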

Read-out in test [6]: Interleukin-8 (IL8), CXCL8 (gene 3576)
As to the kind of experiment: BSK_LPS_IL8: BioMAP Diversity Plus: LPS Assay for Interleukin-8 (IL8) Biomarker Activity (AID 2283078). The note with it: primary human HUVEC with PBMC; actives raise or lower the signal. In a few lines: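 Readout is IL-8 by ELISA, taken 24 h after compounds were added to LPS-stimulated endothelial/PBMC co-cultures. Both increases and decreases relative to DMSO control were scored through bidirectional fitting.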

A short description of test [7]: BSK_LPS_SRB: Viability Assessment in the BioMAP Diversity Plus: LPS Assay (AID 2283079).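 Also: total protein by sulforhodamine B absorbance as a cytotoxicity measure; measured one day after compound addition.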 The note with it: primary human HUVEC with PBMC. In a few lines: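 Readout is SRB absorbance at 560 nm (0.1% stain, TCA-fixed parallel cultures) as a total-protein cytotoxicity measure. Cells: primary human umbilical vein endothelium plus peripheral blood mononuclear cells, 24 h after chemical exposure; DMSO served as baseline.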

Read-out in test [8]: Interleukin-1 alpha (IL1a), IL1A (gene 3552)
As to the kind of experiment: BSK_LPS_IL1a: BioMAP Diversity Plus: LPS Assay for Interleukin-1 alpha (IL1a) Biomarker Activity (AID 2283080). To be noted: primary human HUVEC with PBMC; actives raise or lower the signal. In a few lines:
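ELISA read-out of IL-1 alpha from a human primary vascular co-culture (endothelium plus PBMC) under LPS, sampled 24 hours post-dosing. Activity was fitted in both directions relative to DMSO controls.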

Read-out in test [9]: Monocyte Chemoattractant Protein-1 (MCP1), CCL2 (gene 6347)
As to the kind of experiment: BSK_LPS_MCP1: BioMAP Diversity Plus: LPS Assay for Monocyte Chemoattractant Protein-1 (MCP1) Biomarker Activity (AID 2283081). The note with it: primary human HUVEC with PBMC; actives raise or lower the signal. In outline: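 Human endothelial–PBMC co-cultures were dosed with chemical, then LPS-driven MCP-1 levels were quantified by ELISA at 24 h. Activity in either direction was fitted versus DMSO negative control.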

Test [10] in a line: BSK_LPS_PGE2: BioMAP Diversity Plus: LPS Assay for Prostaglandin E2 (PGE2) Biomarker Activity (AID 2283082). The note with it: primary human HUVEC with PBMC; actives raise or lower the signal. In a few lines: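 HUVEC plus PBMC co-culture stimulated with LPS; secreted PGE2 quantified by ELISA 24 h after chemical dosing. Activity fitted bidirectionally against DMSO as negative control and baseline; parallel SRB total-protein staining served as cytotoxicity check.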

Read-out in test [11]: Macrophage colony-stimulating factor (MCSF), CSF1 (gene 1435)
Description: BSK_LPS_MCSF: BioMAP Diversity Plus: LPS Assay for Macrophage colony-stimulating factor (MCSF) Biomarker Activity (AID 2283083). The note with it: primary human HUVEC with PBMC; actives raise or lower the signal. In outline: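 ELISA readout of M-CSF after 24 h compound exposure in a human endothelial/PBMC co-culture. Activity, in either direction, is fitted relative to DMSO vehicle.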

Read-out in test [12]: Tissue Factor, F3 (gene 2152)
Description: BSK_LPS_TissueFactor: BioMAP Diversity Plus: LPS Assay for Tissue Factor Biomarker Activity (AID 2283084). To be noted: primary human HUVEC with PBMC; actives raise or lower the signal. In a few lines: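 ELISA signal for cell-surface Tissue Factor (CD142) was read 24 h after compound dosing of an LPS-stimulated human endothelial–PBMC primary co-culture. Gain or loss of signal was scored relative to DMSO.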

Read-out in test [13]: Tumor necrosis factor (Homo sapiens) (UniProt P01375)
As to the kind of experiment: BSK_LPS_TNFa: BioMAP Diversity Plus: LPS Assay for Tumour Necrosis Factor alpha (TNFa) Biomarker Activity (AID 2283085). The note with it: primary human HUVEC with PBMC; actives raise or lower the signal. In outline:
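Human umbilical vein endothelial cells co-cultured with PBMC were exposed to test chemical and TNFa measured by ELISA 24 h after dosing. Bidirectional curve fitting was done relative to DMSO as negative control and baseline.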

Read-out in test [14]: Vascular cell adhesion molecule 1 (VCAM1), VCAM1 (gene 7412)
Description: BSK_LPS_VCAM1: BioMAP Diversity Plus: LPS Assay for Vascular cell adhesion molecule 1 (VCAM1) Biomarker Activity (AID 2283086). The note with it: primary human HUVEC with PBMC; actives raise or lower the signal. In a few lines:
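Human umbilical vein endothelial cells co-cultured with peripheral blood mononuclear cells under LPS stimulation were exposed to test chemical for 24 h. VCAM-1 levels were then measured by ELISA, with bidirectional curve fitting relative to DMSO as negative control and baseline.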

Read-out in a further test: CD38, CD38 (gene 952)
As to the kind of experiment: BSK_SAg_CD38: BioMAP Diversity Plus: SAg Assay for CD38 Biomarker Activity (AID 2283087). To be noted: primary human HUVEC with PBMC; actives raise or lower the signal. In outline: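 Fluorescence ELISA of cell-surface CD38 served as the read-out, with either increase or decrease fitted against DMSO controls. Cells were a human umbilical vein endothelium plus PBMC co-culture under SEB/TSST-1 stimulation, measured 24 h after dosing.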

Read-out in test [15]: CD40, CD40 (gene 958)
As to the kind of experiment: BSK_SAg_CD40: BioMAP Diversity Plus: SAg Assay for CD40 Biomarker Activity (AID 2283088). To be noted: primary human HUVEC with PBMC; actives raise or lower the signal. In outline:
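Compounds were dosed onto a human primary endothelial–PBMC co-culture, and after 24 h CD40 was quantified by ELISA using a fluorescence signal. Activity in either direction was fitted relative to DMSO.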

Read-out in another test: CD69, CD69 (gene 969)
As to the kind of experiment: BSK_SAg_CD69: BioMAP Diversity Plus: SAg Assay for CD69 Biomarker Activity (AID 2283089). To be noted: primary human HUVEC with PBMC; actives raise or lower the signal. In a few lines: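 HUVEC co-cultured with PBMC were dosed with chemical, and CD69 was measured by ELISA with fluorescence read-out 24 h later. Bidirectional curve fitting used DMSO as negative control and activity baseline.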

Read-out in test [16]: Monocyte Chemoattractant Protein-1 (MCP1), CCL2 (gene 6347)
Description: BSK_SAg_MCP1: BioMAP Diversity Plus: SAg Assay for Monocyte Chemoattractant Protein-1 (MCP1) Biomarker Activity (AID 2283090). To be noted: primary human HUVEC with PBMC; actives raise or lower the signal. In a few lines:
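MCP-1 levels in the endothelial–PBMC SAg co-culture were quantified by ELISA at 24 h post-dosing; both increases and decreases versus DMSO scored. Cytotoxicity monitored by SRB total protein in parallel cultures.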

Read-out in test [17]: E-selectin (Homo sapiens) (UniProt P16581)
Description: BSK_SAg_Eselectin: BioMAP Diversity Plus: SAg Assay for Eselectin Biomarker Activity (AID 2283091). The note with it: primary human HUVEC with PBMC; actives raise or lower the signal. In outline:
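Co-culture: HUVEC + PBMC. Dose compound; 24 h. ELISA for E-selectin. Bidirectional fit vs DMSO.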

Read-out in test [18]: Monokine induced gamma interferon (MIG), CXCL9 (gene 4283)
Description: BSK_SAg_MIG: BioMAP Diversity Plus: SAg Assay for Monokine induced gamma interferon (MIG) Biomarker Activity (AID 2283092). The note with it: primary human HUVEC with PBMC; actives raise or lower the signal. In a few lines: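 HUVEC plus human PBMC co-culture, chemicals dosed and MIG (CXCL9) quantified by ELISA at 24 h. Bidirectional curve fitting against DMSO as negative control and baseline, so both gain and loss of signal count as activity.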

Chain of E-selectin (Homo sapiens) (P16581 whole entry, looked up): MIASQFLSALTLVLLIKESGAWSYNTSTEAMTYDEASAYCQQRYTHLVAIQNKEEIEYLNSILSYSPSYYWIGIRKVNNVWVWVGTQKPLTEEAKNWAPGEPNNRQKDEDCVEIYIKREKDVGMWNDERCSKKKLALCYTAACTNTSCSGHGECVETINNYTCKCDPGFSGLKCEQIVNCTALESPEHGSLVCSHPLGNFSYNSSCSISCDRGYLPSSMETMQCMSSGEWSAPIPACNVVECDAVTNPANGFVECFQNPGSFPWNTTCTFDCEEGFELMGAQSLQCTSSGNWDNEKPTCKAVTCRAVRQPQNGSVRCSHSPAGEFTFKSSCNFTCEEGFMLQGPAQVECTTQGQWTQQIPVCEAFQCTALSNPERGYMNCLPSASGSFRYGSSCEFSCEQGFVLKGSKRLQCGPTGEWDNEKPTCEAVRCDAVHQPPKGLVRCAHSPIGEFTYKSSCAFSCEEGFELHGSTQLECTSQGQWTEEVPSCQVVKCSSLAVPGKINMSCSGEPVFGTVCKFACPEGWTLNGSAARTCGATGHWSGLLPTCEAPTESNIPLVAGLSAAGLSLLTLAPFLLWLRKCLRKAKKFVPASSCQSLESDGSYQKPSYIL
Chain of Tumor necrosis factor (Homo sapiens) (P01375 whole entry, looked up): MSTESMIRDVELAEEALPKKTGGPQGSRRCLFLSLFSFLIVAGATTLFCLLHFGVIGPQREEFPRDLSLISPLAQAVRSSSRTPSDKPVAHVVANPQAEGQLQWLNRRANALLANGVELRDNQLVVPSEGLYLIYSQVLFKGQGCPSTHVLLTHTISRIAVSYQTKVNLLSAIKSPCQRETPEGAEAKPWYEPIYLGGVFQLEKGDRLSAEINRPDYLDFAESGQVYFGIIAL

On to `CC(C=O)Cc1ccc2c(c1)OCO2` (centres undefined), for which the outcome in [1] is “inactive”; in test [2], “inactive”; in [3], “inactive”; in the test with CD40, CD40 (gene 958) [4], “inactive”; in test [5], “inactive”; in test [6] it was “inactive”. Moreover, the result in [7], in test [8], in test [9], in [10], in [11] and in [12] was inactive. In addition, the outcome is “inactive” in [13]; “inactive” in test [14]; “inactive” with CD38, CD38 (gene 952); “inactive” with CD40, CD40 (gene 958) [15]; “inactive” in the test with CD69, CD69 (gene 969); “inactive” in test [16]. Also, the result in test [17] and in test [18] was inactive.
For the compound `O=C(Cc1ccccc1)OCCc1ccccc1`, the outcome in test [1] is “inactive”; in test [3] it was “inactive”; in the test with CD40, CD40 (gene 958) [4], “inactive”; in test [5], “inactive”; in test [6] it was “inactive”; in test [7], “inactive”. In addition, the outcome in test [8], in test [9], in test [10], in [11], in [12] and in test [14] was inactive. For the same compound, the outcome in the test with CD38, CD38 (gene 952) was “inactive”; with CD40, CD40 (gene 958) [15] it was “inactive”; in the test with CD69, CD69 (gene 969), “inactive”; in [16], “inactive”; in test [17], “inactive”; in [18] it was “inactive”. In test [8], the AC50 was 3.97 µM (active).
Consider `O=C(N[C@H]1CN2CCC1CC2)c1ccc2c(c1)OCCO2`, for which the outcome in [1] is “inactive”; in test [2] it was “inactive”; in [3] it was “inactive”; with CD40, CD40 (gene 958) [4], “inactive”; in test [5] it was “inactive”; in [6] it was “inactive”. For the same compound, the result in test [7], in [8], in test [9], in [11], in test [12] and in [13] was inactive. Also, the outcome in test [14] was “inactive”; in the test with CD38, CD38 (gene 952) it was “inactive”; with CD40, CD40 (gene 958) [15], “inactive”; with CD69, CD69 (gene 969), “inactive”; in test [16] it was “inactive”; in test [17] it was “inactive”. Further, the result in test [18] was inactive. The concentration at half-maximal activity (AC50) in test [10] is 2.86 µM (active).
